Test results published in PubChem BioAssay (NCI).
This is part of a sample that, as a whole, favours compounds with a hit. Of some 83,000 tested, about 20% had one in any assay.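 Treatment: one concentration, 48 hours, 96-well format. Scoring: percent growth, with anything below 10 considered active.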 A number with no mark means an inactive call. Calls of active or inactive are those of the source.

Experiments:
Test in all cases: NCI-60 one-dose screen, 48 h (100 = growth as untreated, 0 = no growth, -100 = all killed)
Conditions in all cases: 10 µM unless noted
[1] = tested on: NCI-H23 lung
[2] = tested on: NCI-H226 lung
[3] = tested on: NCI-H322M lung
[4] = tested on: HOP-62 NSCLC
[5] = tested on: NCI-H460 lung
[6] = tested on: HOP-92 NSCLC
[7] = tested on: NCI-H522 lung
[8] = tested on: A549/ATCC NSCLC
[9] = tested on: 786-0 renal
[10] = tested on: COLO 205 colon

SMILES	growth [1]	growth [2]	growth [3]	growth [4]	growth [5]	growth [6]	growth [7]	growth [8]	growth [9]	growth [10]
C/C(=C(/c1ccc(O)cc1)c1ccc(OCCN2CCCC2)cc1)c1ccccc1	68.1%	82.9%	75.8%	70.3%	24.7%	30%	49.8%	48.7%	57.1%	-56.4% (active)
Cc1noc(C)c1-c1cc(O)cc(C(O)c2ccccc2)c1 (stereo not given)	68.1%	65.5%	47.6%	47.2%	67.2%	25.6%	22.1%	55.4%	54.8%	37.1%
COc1cc(-c2cc(-c3nc4ccc(Cl)cc4[nH]3)[nH]n2)cc(OC)c1OC	45.5%	18.1%	51.4%	40.1%	60.4%	67.2%	45.3%	50%	65.1%	60.5%
Cc1cc(N/N=C/c2nc(-c3ccc(Cl)cc3)oc2C)c2cc(Br)ccc2n1	96.4%	92.9%	72.5%	100%	-47.4% (active)	69.6%	-1.02% (active)	17.1%	24.6%	91.6%
C(=N\Nc1ccccn1)/c1ccccn1	12.1%	16%	15.7%	19.2%	7.9% (active)	79.1%	-9.71% (active)	12.2%	-41.9% (active)	34.6%
CNC(=S)N/N=C/CSC/C=N/NC(=S)NC	85.2%	104%	106%	90.5%	70.5%	101%	18.7%	62.8%	96.1%	39.1%
CCCCCCCCCCCCCCCCCCNC(=O)[C@H]1CSC(c2ccc(OC)c(F)c2)N1 (stereo not given in full)	36.9%	-68% (active)	38.4%	-82.9% (active)	-67.8% (active)	37.8%	56.7%	20.9%	22.8%	102%
Cc1[nH]n(-c2ccccc2)c2nc3nncc3c(-c3ccc(Cl)cc3)c12	103%	104%	114%	110%	102%	76.2%	105%	84.9%	100%	111%
C[C@H](CCC(=O)O)[C@H]1CC[C@H]2[C@@H]3CC[C@@H]4/C(=C\c5ccco5)C(=O)/C(=C\c5ccco5)C[C@]4(C)[C@H]3CC[C@]12C	70.4%	89.2%	95.6%	116%	81.9%	106%	37.3%	72.1%	91%	87.3%
Cc1ccccc1CCO	100%	93.7%	90.8%	89.1%	105%	104%	76.2%	85.4%	100%	92.7%
O=c1cc(-c2ccccc2)[nH]c2ccccc12	39.1%	70.2%	55.4%	49%	13.2%	38.5%	-46.9% (active)	19.1%	32.3%	5.72% (active)
N#CC1=C(N)Oc2c(ccc3ccccc23)C1c1cccs1 (stereo not given)	18%	40.9%	39.1%	25.5%	0.254% (active)	35.5%	-0.254% (active)	22.5%	31.9%	-54.9% (active)
CCN(CC)CCCNc1cccc2c(SCc3ccccc3)ccnc12	69.3%	89.8%	41.6%	94.8%	72%	26.2%	52%	63.7%	72.7%	106%
COC(=O)[C@H](C(C)C)n1c(=O)c2cc(OC)c(OC)cc2c2cnc3[nH]ccc3c21	62.1%	46.4%	48.5%	45.8%	41.2%	13.7%	62.8%	40.7%	52.9%	57.5%
Cc1cc(Nc2nc(N3CCN(C)CC3)nc3ccccc23)n[nH]1	91.6%	81.6%	86.4%	81.4%	69.6%	59.8%	41.2%	65.2%	59.8%	58%
C=C1C(=O)O[C@H]2[C@H]1CC/C(Cn1cc(Cn3ccc4cc(Cl)ccc43)nn1)=C\CC[C@@]1(C)O[C@@H]21	13.1%	61.4%	76.6%	75.7%	64.2%	-61.6% (active)	-76% (active)	48.5%	-71.4% (active)	-82.3% (active)
NC(=S)N/N=C/c1cc(-c2cccc(N)c2)ccn1	23.1%	16.5%	8.21% (active)	5.98% (active)	5.59% (active)	39.7%	-17.3% (active)	21.7%	31.4%	25.5%
Cc1ccc(Nc2nc(N)nc(Nc3ccc4ccccc4c3)n2)cc1	69.2%	89.8%	52.4%	47%	14.6%	21.1%	6.88% (active)	30.9%	46.6%	18.7%
C[C@@]1(N2C(=O)OC[C@@H]2c2ccccc2)C(=O)N([C@H](CC(=O)N2CCC(N3CCCCC3)CC2)C(=O)NCc2cccc(C(F)(F)F)c2)[C@@H]1/C=C/c1ccccc1	78.8%	89.6%	72.8%	84.7%	2.37% (active)	64.4%	-9.84% (active)	54.6%	70%	-67.1% (active)
OC(c1cc(-c2ccccc2)nc2ccc(Cl)cc12)C1CCCCN1 (stereo not given)	66.9%	71.3%	41.8%	93.3%	-16.8% (active)	6.52% (active)	59.7%	21.7%	66.8%	-60.9% (active)
C/C(Cc1ccc(Cl)cc1)=C(\c1ccc(OCCN2CCCCCC2)cc1)c1ccc(OC(=O)C2CCCCC2)cc1	74.8%	79.2%	70.5%	81.5%	34.7%	29.1%	64.8%	66.5%	70%	-21.8% (active)
COc1ccc(C2CC(=O)Nc3c2c(C)nn3-c2nc3ccccc3[nH]2)cc1 (stereo not given)	99.1%	101%	53.9%	116%	20.8%	89.1%	98.2%	97.4%	106%	129%
O=[N+]([O-])c1cccc(-c2nc3sccn3c2-c2ccnc(NCCCNS(=O)(=O)c3cccc(F)c3)n2)c1	-9.68% (active)	-5.67% (active)	45.2%	13.1%	16.3%	46.3%	-8.69% (active)	7.27% (active)	43.4%	-2.26% (active)
NC1=CSC2=N/C(=C\c3ccc(Cl)cc3)C(=O)N12	72.6%	80.3%	95.7%	83.5%	62.1%	69.5%	33.8%	74.2%	81.4%	90%
CN1C2CCC1/C(=C\c1ccc(Cl)cc1)C1=C2[C@@H](c2ccc(Cl)cc2)C(C#N)=C(N)O1 (stereo not given in full)	83.5%	88.2%	89.9%	88.9%	91.6%	70.4%	78.3%	83.1%	93.2%	87.5%
